# Test results from PubChem BioAssay (NCATS).
# “And” between values parts separate entries of the source, which are not always exact repeats. Equal values may be shown once. A number with no mark means an inactive call. Inconclusive results are not listed. Entries that show only a call come without a potency. The source made the active and inactive calls. Unless noted, calls come from the whole dose curve; as a rule, active = well fitted curve in the direction sought with a large enough effect; inconclusive = small, poorly fitted or top-dose-only effect, or another doubt; inactive = no such curve, though single readings can be large; an effect the other way counts as inactive or inconclusive.
# Key:
# Hek293T = assay: Primary qHTS to identify gynecologic anti-cancer compounds using libraries of approved drugs and bioactive compounds (AID 1345084); conditions: Gynecologic cancer cell panel viability, ATPlite luminescence, 48 h, control line for the selectivity index; series mostly up to 57.5 µM; note: nearly all actives have a fitted effect of over 55% in size
# Procedure, shortened: (§1)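 Cells, 1,000 per well, were allowed to settle for 16 h at 37 C before compound addition. Five concentrations were tested for 48 h, and viability was read by ATPlite luminescence after 15 min at room temperature.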
# JEG-3 = assay: as above; conditions: Gynecologic cancer cell panel viability, ATPlite luminescence, 48 h; series mostly up to 57.5 µM
# Procedure, shortened: as §1
# OV90 = assay: as above; conditions: Gynecologic cancer cell panel viability, ATPlite luminescence, 48 h; series mostly up to 57.5 µM
# Procedure, shortened: as §1
# PA-1 = assay: as above; conditions: Gynecologic cancer cell panel viability, ATPlite luminescence, 48 h; series mostly up to 57.5 µM
# Procedure, shortened: as §1
# SKOV3 = assay: as above; conditions: Gynecologic cancer cell panel viability, ATPlite luminescence, 48 h; series mostly up to 57.5 µM
# Procedure, shortened: as §1
# Tov-21-G = assay: as above; conditions: Gynecologic cancer cell panel viability, ATPlite luminescence, 48 h; series mostly up to 57.5 µM
# Procedure, shortened: as §1
# Tov112D = assay: as above; conditions: Gynecologic cancer cell panel viability, ATPlite luminescence, 48 h; series mostly up to 57.5 µM
# Procedure, shortened: as §1
# [1] = Drug repurposing screens with cells derived from glioblastoma tumor samples (AID 1345199); conditions: GBM patient neurospheres viability, ATP luminescence, 48 h; note: nearly all actives have a fitted effect of over 40% in size; note: potency is the fitted concentration of half-maximal effect
# Procedure, shortened: (§2)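 Four patient lines of CD133+ GBM neurospheres were screened at several concentrations; hits were retested in those lines plus three slower-growing GBM lines, using 48-hour treatment and ATP-based viability.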
# astro = assay: as above; conditions: viability, ATP luminescence, 48 h; series mostly up to 45.9 µM
# Procedure, shortened: as §2
# [2] = target: Nuclear receptor subfamily 1 group I member 2 (Rattus norvegicus) (UniProt Q9R1A7); assay: qHTS assay for small molecule activators of the rat pregnane X receptor (rPXR) signaling pathway (AID 651751; call rule not given here); conditions: rPXR reporter cells, luciferase (One-Glo), 24 h
# [3] = qHTS assay for small molecule activators of the human pregnane X receptor (PXR) signaling pathway (AID 720659; call rule not given here)
# [4] = at 20 µM (top of the series), tumour line C
# [5] = at 21.2 µM (top of the series), tumour line B
# [6] = at 21.2 µM (top of the series), tumour line D
# [7] = at 21.3 µM (top of the series), tumour line A
# [8] = at 45.9 µM (top of the series), tumour line B
# [9] = at 45.9 µM (top of the series), tumour line D
# [10] = at 46 µM (top of the series), tumour line A
# [11] = at 46.1 µM (top of the series), tumour line C
# Nuclear receptor subfamily 1 group I member 2 (Rattus norvegicus), sequence (Q9R1A7 whole entry, looked up): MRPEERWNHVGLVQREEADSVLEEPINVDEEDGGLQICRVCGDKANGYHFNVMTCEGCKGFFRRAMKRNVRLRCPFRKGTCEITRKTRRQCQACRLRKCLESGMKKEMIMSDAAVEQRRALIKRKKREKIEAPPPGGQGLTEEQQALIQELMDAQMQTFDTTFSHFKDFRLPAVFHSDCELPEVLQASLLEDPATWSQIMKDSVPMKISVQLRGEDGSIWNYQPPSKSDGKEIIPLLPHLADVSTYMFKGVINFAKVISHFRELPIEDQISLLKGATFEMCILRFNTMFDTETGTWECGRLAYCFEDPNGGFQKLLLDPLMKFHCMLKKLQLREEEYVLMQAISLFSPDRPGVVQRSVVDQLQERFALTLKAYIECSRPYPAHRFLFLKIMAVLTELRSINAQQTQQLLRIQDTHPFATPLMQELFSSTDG
structure (smiles),measurement,setting,value
Cc1ncc([N+](=O)[O-])n1CC(O)CCl (stereo not drawn),Potency,Hek293T,inactive
same,Potency,JEG-3,inactive
same,Potency,OV90,inactive
same,Potency,PA-1,inactive
same,Potency,SKOV3,inactive
same,Potency,Tov-21-G,inactive
same,Potency,Tov112D,inactive
same,"activity, negative = cell killing",[1]; [4],-11.2%
same,"activity, negative = cell killing",[1]; [5],-18%
same,"activity, negative = cell killing",[1]; [6],-1.81%
same,"activity, negative = cell killing",[1]; [7],-11.7%
same,Potency,astro,inactive
COc1cc2[nH]c(=O)[nH]c(=O)c2cc1OC,Potency,Hek293T,inactive
same,Potency,JEG-3,inactive
same,Potency,OV90,inactive
same,Potency,PA-1,inactive
same,Potency,SKOV3,inactive
same,Potency,Tov-21-G,inactive
same,Potency,Tov112D,inactive
same,"activity, negative = cell killing",[1]; [4],-13.5%
same,"activity, negative = cell killing",[1]; [5],-9.77%
same,"activity, negative = cell killing",[1]; [6],1.35%
same,"activity, negative = cell killing",[1]; [7],-29.6%
same,Potency,astro,inactive
O=C(O)c1ccccc1O,Potency,Hek293T,inactive
same,Potency,JEG-3,inactive
same,Potency,OV90,inactive
same,Potency,PA-1,inactive
same,Potency,SKOV3,inactive
same,Potency,Tov-21-G,inactive
same,Potency,Tov112D,inactive
same,"activity, negative = cell killing",[1]; [8],-1.6% and -1.62%
same,"activity, negative = cell killing",[1]; [9],-9.17% and -18.2%
same,"activity, negative = cell killing",[1]; [10],-20.3%
same,"activity, negative = cell killing",[1]; [11],-6.51% and 1.73%
same,Potency,astro,inactive
NC(=O)c1ncn([C@@H]2O[C@H](CO)[C@@H](O)[C@H]2O)c1N,Potency,Hek293T,inactive
same,Potency,JEG-3,inactive
same,Potency,OV90,inactive
same,Potency,PA-1,inactive
same,Potency,SKOV3,inactive
same,Potency,Tov-21-G,inactive
same,Potency,Tov112D,inactive
same,"activity, negative = cell killing",[1]; [8],-9.5%
same,"activity, negative = cell killing",[1]; [9],-4.13%
same,"activity, negative = cell killing",[1]; [10],-19.7%
same,"activity, negative = cell killing",[1]; [11],-3.52%
same,Potency,astro,inactive
NS(=O)(=O)c1cc2c(cc1Cl)NC(CSCc1ccccc1)=NS2(=O)=O,Potency,Hek293T,inactive
same,Potency,JEG-3,inactive
same,Potency,OV90,inactive
same,Potency,PA-1,inactive
same,Potency,SKOV3,inactive
same,Potency,Tov-21-G,inactive
same,Potency,Tov112D,inactive
same,"activity, negative = cell killing",[1]; [4],5.29%
same,"activity, negative = cell killing",[1]; [5],-6.25%
same,"activity, negative = cell killing",[1]; [6],-24.5%
same,"activity, negative = cell killing",[1]; [7],-18.3%
same,Potency,astro,inactive
C[C@@H]1C[C@H]2[C@@H]3C[C@H](F)C4=CC(=O)C=C[C@]4(C)[C@@]3(F)[C@@H](O)C[C@]2(C)[C@@]1(O)C(=O)CO,Potency,Hek293T,inactive
same,Potency,JEG-3,inactive
same,Potency,OV90,inactive
same,Potency,PA-1,inactive
same,Potency,SKOV3,inactive
same,Potency,Tov-21-G,inactive
same,Potency,Tov112D,inactive
same,"activity, negative = cell killing",[1]; [4],17.9%
same,"activity, negative = cell killing",[1]; [5],-15.7%
same,"activity, negative = cell killing",[1]; [6],-7.98%
same,"activity, negative = cell killing",[1]; [7],-20.6%
same,Potency,astro,inactive
CCn1cc(C(=O)O)c(=O)c2cnc(N3CCNCC3)nc21,Potency,Hek293T,inactive
same,Potency,JEG-3,inactive
same,Potency,OV90,inactive
same,Potency,PA-1,inactive
same,Potency,SKOV3,inactive
same,Potency,Tov-21-G,inactive
same,Potency,Tov112D,inactive
same,"activity, negative = cell killing",[1]; [4],-6%
same,"activity, negative = cell killing",[1]; [5],-11.9%
same,"activity, negative = cell killing",[1]; [6],-14.4%
same,"activity, negative = cell killing",[1]; [7],-22%
same,Potency,astro,inactive
CC1(C)OC(=O)NC1=O,Potency,Hek293T,inactive
same,Potency,JEG-3,inactive
same,Potency,OV90,inactive
same,Potency,PA-1,inactive
same,Potency,SKOV3,inactive
same,Potency,Tov-21-G,inactive
same,Potency,Tov112D,inactive
same,"activity, negative = cell killing",[1]; [8],-11.2%
same,"activity, negative = cell killing",[1]; [9],-10.8%
same,"activity, negative = cell killing",[1]; [10],-19.4%
same,"activity, negative = cell killing",[1]; [11],10.3%
same,Potency,astro,inactive
O=c1[nH]c(=O)c2[nH]c(=O)[nH]c2[nH]1,"activity change, negative = cytotoxicity",Hek293T,6.53% [at 11.6 µM]
same,"activity change, negative = cytotoxicity",JEG-3,3.26% [at 11.6 µM]
same,"activity change, negative = cytotoxicity",OV90,21.7% [at 11.6 µM]
same,"activity change, negative = cytotoxicity",PA-1,8.45% [at 11.6 µM]
same,"activity change, negative = cytotoxicity",SKOV3,-14.3% [at 11.6 µM]
same,"activity change, negative = cytotoxicity",Tov-21-G,19.2% [at 11.6 µM]
same,"activity change, negative = cytotoxicity",Tov112D,-0.835% [at 11.6 µM]
same,"activity, negative = cell killing",[1]; [8],-17.6% and -20.9%
same,"activity, negative = cell killing",[1]; [9],16.7% and -10.4%
same,"activity, negative = cell killing",[1]; [10],-18.4% and -8.7%
same,"activity, negative = cell killing",[1]; [11],-21% and -10.6%
same,Potency,astro,inactive
N[C@@H](CSCCCO)C(=O)O,Potency,Hek293T,inactive
same,Potency,JEG-3,inactive
same,Potency,OV90,inactive
same,Potency,PA-1,inactive
same,Potency,SKOV3,inactive
same,Potency,Tov-21-G,inactive
same,Potency,Tov112D,inactive
same,"activity, negative = cell killing",[1]; [8],0.365%
same,"activity, negative = cell killing",[1]; [9],-10%
same,"activity, negative = cell killing",[1]; [10],-27%
same,"activity, negative = cell killing",[1]; [11],-8.48%
same,Potency,astro,inactive
NC(N)=NCCC[C@H](N)C(=O)O,"activity change, negative = cytotoxicity",Hek293T,14.9% [at 6.55 µM]
same,"activity change, negative = cytotoxicity",JEG-3,7.79% [at 6.55 µM]
same,"activity change, negative = cytotoxicity",OV90,6.81% [at 6.55 µM]
same,"activity change, negative = cytotoxicity",PA-1,23.1% [at 6.55 µM]
same,"activity change, negative = cytotoxicity",SKOV3,0% [at 6.55 µM]
same,"activity change, negative = cytotoxicity",Tov-21-G,-4.36% [at 6.55 µM]
same,"activity change, negative = cytotoxicity",Tov112D,4.12% [at 6.55 µM]
same,"activity, negative = cell killing",[1]; [8],-14.6%
same,"activity, negative = cell killing",[1]; [9],-0.948%
same,"activity, negative = cell killing",[1]; [10],-22.1%
same,"activity, negative = cell killing",[1]; [11],18.8%
same,Potency,astro,inactive
Cc1cc2nc3c(=O)[nH]c(=O)nc-3n(C[C@H](O)[C@H](O)[C@H](O)CO)c2cc1C,Potency,Hek293T,inactive
same,Potency,JEG-3,inactive
same,Potency,OV90,inactive
same,Potency,PA-1,inactive
same,Potency,SKOV3,inactive
same,Potency,Tov-21-G,inactive
same,Potency,Tov112D,inactive
same,"activity, negative = cell killing",[1]; [8],-19.3% and -6.89%
same,"activity, negative = cell killing",[1]; [9],-1.31% and -6.94%
same,"activity, negative = cell killing",[1]; [10],-12.8% and -5.49%
same,"activity, negative = cell killing",[1]; [11],-0.108% and 21.1%
same,Potency,astro,inactive
same,max response,[2],2.07%
Cc1cc(O)cc2c1O[C@](C)(CCC[C@H](C)CCC[C@H](C)CCCC(C)C)CC2,Potency,Hek293T,inactive
same,Potency,JEG-3,inactive
same,Potency,OV90,inactive
same,Potency,PA-1,inactive
same,Potency,SKOV3,inactive
same,Potency,Tov-21-G,inactive
same,Potency,Tov112D,inactive
same,"activity, negative = cell killing",[1]; [11],-14.5%
same,Potency,[1]; tumour line A,5.01 µM (active)
same,Potency,[1]; tumour line B,17.8 µM (active)
same,Potency,[1]; tumour line D,35.5 µM (active)
same,Potency,astro,inactive
O=C1NS(=O)(=O)c2ccccc21,Potency,Hek293T,inactive
same,Potency,JEG-3,inactive
same,Potency,OV90,inactive
same,Potency,PA-1,inactive
same,Potency,SKOV3,inactive
same,Potency,Tov-21-G,inactive
same,Potency,Tov112D,inactive
same,"activity, negative = cell killing",[1]; [8],-3.37%
same,"activity, negative = cell killing",[1]; [9],-3.92%
same,"activity, negative = cell killing",[1]; [10],-6.92%
same,"activity, negative = cell killing",[1]; [11],-6.41%
same,Potency,astro,inactive
same,max response,[2],-2.55%
same,outcome,[3],inactive
O=C(O)CC(O)C(=O)O (stereo not drawn),Potency,Hek293T,inactive
same,Potency,JEG-3,inactive
same,Potency,OV90,inactive
same,Potency,PA-1,inactive
same,Potency,SKOV3,inactive
same,Potency,Tov-21-G,inactive
same,Potency,Tov112D,inactive
same,"activity, negative = cell killing",[1]; [8],-10.7%
same,"activity, negative = cell killing",[1]; [9],-4.49%
same,"activity, negative = cell killing",[1]; [10],-24.7%
same,"activity, negative = cell killing",[1]; [11],-13.6%
same,Potency,astro,inactive
